Data on seven compounds can be found in PubChem BioAssay (NCI).

Compounds without any hit were thinned out: in the full panel of roughly 83,000, 20% have a hit.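 How to read the values: 0–100, growth inhibition (40 = 60% inhibited); 0, no net growth; -100 to 0, cell death (-40 = 40% of starting cells died; -100 = all dead).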 Unmarked numbers belong to inactive results. Activity calls are given as the source filed them. How the source made its calls: active means growth percent below 10; inactive means the rest.

Holding throughout (test): NCI-60 one-dose screen, 48 h (100 = growth as untreated, 0 = no growth, -100 = all killed)
Test [1] has as its system NCI-H23 lung. As to conditions: 10 µM.
The subject of test [2] is NCI-H226 lung. Conditions: 10 µM.
Test [3] deals with NCI-H322M lung. Conditions: 10 µM.
Test [4] relates to HOP-62 NSCLC. Conditions: 10 µM.
Test [5] has as its system HOP-92 NSCLC. As to conditions: 10 µM.
Test [6] has as its system NCI-H522 lung. As to conditions: 10 µM.
Test [7] relates to A549/ATCC NSCLC. Conditions: 10 µM.
In test [8] the test system is 786-0 renal. As to conditions: 10 µM.
Test [9] concerns DU-145 prostate. Conditions: 10 µM.
For test [10], the system named is K-562 leukemia. Conditions: 10 µM.
Test [11] concerns MALME-3M melanoma. As to conditions: 10 µM.
For test [12], the system named is MDA-MB-231 breast. Conditions: 10 µM.
The subject of test [13] is RXF 393 renal. As to conditions: 10 µM.
The test system of test [14] is SF-268 CNS. Conditions: 10 µM.
Test [15] relates to SF-295 CNS. As to conditions: 10 µM.
Test [16] relates to SF-539 CNS. Conditions: 10 µM.
Test [17] concerns UACC-257 melanoma. Conditions: 10 µM.
The test system of test [18] is M14 melanoma. As to conditions: 10 µM unless noted.
Test [19] concerns NCI-H460 lung. Conditions: 10 µM.
Test [20] relates to COLO 205 colon. Conditions: 10 µM.

As for `O=C(NC(=S)Nc1ccccn1)c1ccccc1`, the growth in test [1] was 75.7%; in [2] it was 91.1%; in test [3], 85.5%; in test [4], 106%; in test [5] it was 79.5%; in test [6], 82.1%. The growth in [7] is 101%; in test [8] it was 90.1%; in test [9] it was 96.2%; in test [10], 143%; in test [11] it was 82.6%; in test [12] it was 91.6%. Further, the growth in test [13] was 103%; in test [14], 104%; in test [15] it was 104%; in [16] it was 88.6%; in test [17] it was 110%; in [18], 91.9%.
In the case of `O=C1c2cccc3cc([N+](=O)[O-])cc(c23)C(=O)N1CCN1CCCC1`, the growth in test [1] was -21.7% (active); in [2] it was -62.2% (active); in test [3] it was 23.7%; in [4], -23.3% (active); in test [5] it was 0.989% (active); in test [6], -54.1% (active). Moreover, the growth in test [7] was -28.6% (active); in test [8], -18.8% (active); in [9], -30.9% (active); in [10], -10.2% (active); in test [11] it was -26.4% (active); in test [12] it was 20.6%. Also, the growth in [13] was -43% (active); in [14], 0.438% (active); in test [15], 11%; in test [16], -20.7% (active); in test [17] it was 3.14% (active); in test [18] it was 0.262% (active).
Regarding `O=C(O)c1ccccc1.[Ag]`, the growth in test [1] was 99.3%; in test [2], 104%; in test [3], 109%; in test [4] it was 108%; in test [5] it was 107%; in test [6] it was -25.1% (active). Besides, the growth was 54% in [7]; 108% in test [8]; 105% in test [9]; 90.3% in test [10]; 119% in [11]; 89% in [12]. Also, the growth was 106% in [13]; 97.1% in test [14]; 99.7% in [15]; 106% in [16]; 93.6% in test [17]; 96.4% in test [18].
Turning to `O=C1C=CC(=O)N1c1ccc(N2C(=O)C=CC2=O)cc1`, the growth in [1] is 91.3%; in test [2] it was 84.8%; in test [3], 92.4%; in test [4], 86.8%; in [19], 103%; in [5], 123%. The growth is -11.5% (active) in test [6]; 101% in test [7]; 103% in test [8]; 122% in [9]; -6.5% (active) in test [10]; 85.7% in test [11]. Besides, the growth is 115% in test [12]; 112% in test [14]; 109% in test [15]; 87% in test [16]; 113% in [17]; 98.3% in [18].
Regarding `N#C/C(=C/N1C(=O)/C(=C/c2ccc([N+](=O)[O-])cc2)SC1=S)c1nc2ccccc2s1`, the growth in [1] is 89.1%; in [2], 63.8%; in [3], 88.1%; in test [4], 82.4%; in test [5], 66.8%; in test [6] it was 78.7%. The growth was 91.4% in test [7]; 94.8% in test [8]; 104% in test [9]; 77.5% in test [10]; 111% in [11]; 73.6% in test [12]. The growth in test [13] was 96.8%; in test [14], 95%; in test [15], 86.8%; in [16], 91.9%; in test [17], 96.5%; in [18], 94.6%.
For `CCC(C)(c1ccc(O)c(C)c1)c1ccc(O)c(C)c1`, the growth in [1] is 91.9%; in [2] it was 101%; in test [3], 318%; in test [4], 84.5%; in test [5] it was 82.4%; in [6], 75.9%. Moreover, the growth is 83.4% in test [7]; 63.5% in [8]; 110% in test [9]; 106% in test [10]; 219% in test [11]; 85% in test [12]. Moreover, the growth was 87.4% in test [13]; 89.7% in test [14]; 87.8% in test [15]; 93.7% in test [16]; 107% in test [17]; 91.6% in [18].
With `Cn1ncc2cc3c(Nc4ccc(Cl)cc4)cccc3nc21`, the growth is 85.6% in test [1]; 94.4% in [2]; 104% in test [3]; 89.3% in [4]; 77% in test [5]; 83.8% in test [6]. In addition, the growth was 80% in [7]; 89.3% in test [8]; 96.1% in test [20]; 90% in test [9]; 80.2% in test [10]; 122% in [11]. Also, the growth in test [12] is 81.7%; in test [13], 90.5%; in [14] it was 85.5%; in test [15], 87.6%; in [16] it was 90.7%; in test [17], 100%. For the same compound, the growth in test [18] is 104%.
